# Source: PubChem BioAssay (NCATS)
# Inconclusive results are not listed. A call without a number means that no potency is given here. Calls of active or inactive are those of the source. The call rests on the fitted dose curve; in most records, active means well fitted curve in the direction sought with a large enough effect; inconclusive means small, poorly fitted or top-dose-only effect, or another doubt; inactive means no such curve, though single readings can be large; an effect the other way counts as inactive or inconclusive.
# What was measured:
# [1] = test system: Zika virus NS2B-NS3 protease; experiment: Primary screen GU AMC qHTS for Zika virus inhibitors (AID 1347154); further: nearly all actives have a fitted effect of over 70% in size; further: potency means the concentration at half of the fitted maximal effect
# Summary of the method: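 Unlinked Zika NS2B hydrophilic domain–NS3 protease complex at 25 nM in 10 mM Tris-HCl pH 8.0, 0.01% Tween 20, with an AMC peptide substrate. Fluorescence change (340/450 nm) over 15 min at room temperature, normalized to controls, fitted to 4-parameter Hill.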
# [2] = Confirmatory screen GU Rhodamine qHTS for Zika virus inhibitors qHTS (AID 1347157); further: nearly all actives have a fitted effect of over 70% in size; further: potency means the concentration at half of the fitted maximal effect
# Summary of the method: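 Compounds, tested up to 114 microM, were incubated for 15 minutes with 25 nM unlinked NS2B-NS3 protease at pH 8.0. Cleavage of 1.5 microM Rhodamine110 substrate was then followed by fluorescence for 15 minutes.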
# [3] = test system: Zika virus NS2B-NS3 protease (linked); experiment: 384 well plate NINDS AMC confirmatory qHTS for Zika virus inhibitors (AID 1347163); further: potency means the concentration at half of the fitted maximal effect; nearly all actives have a fitted effect of over 50% in size
# Summary of the method: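 Linked NS2B-NS3 protease (final 5 nM, 30 nM or 60 nM) was preincubated with compounds (final up to 1 mM) for ~15 minutes. Ac-VKTGKR-AMC substrate (final 30 microM) then reacted for 25 minutes at room temperature in the dark. Fluorescence (ex 355/em 460 nm) was normalized to no-enzyme and no-inhibitor controls.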
# [4] = test system: Zika virus NS2B-NS3 protease (linked construct); experiment: 384 well plate NINDS Rhodamine confirmatory qHTS for Zika virus inhibitors (AID 1347164); settings: rhodamine-110 peptide substrate fluorescence;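 further: fluorescence from protease cleavage of Ac-LKRR-rhodamine 110 substrate; potency means the concentration at half of the fitted maximal effect; nearly all actives have a fitted effect of over 65% in size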
# Summary of the method: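 Linked protease at a final 5 nM, 30 nM or 60 nM was preincubated ~15 min with compounds, then given 10 microM Ac-LKRR-Rhodamine 110. Fluorescence (ex 485/em 538 nm) after 25 min in the dark at room temperature.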
# [5] = test system: Zika virus NS2B-NS3 protease (unlinked complex); experiment: Primary screen GU Rhodamine qHTS for Zika virus inhibitors: Unlinked NS2B-NS3 protease assay (AID 1347159); further: nearly all actives have a fitted effect of over 60% in size
# Summary of the method: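 Noncovalent NS2B hydrophilic domain/NS3 protease complex (25 nM final) in 10 mM Tris-HCl pH 8.0, 0.01% Tween 20, preincubated 15 min with compounds (up to 114 microM), then 1.5 microM Rhodamine110 substrate. Fluorescence change over 15 min fitted to 4-parameter Hill.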
# [6] = test system: Zika virus NS2B-NS3 protease (linked construct); experiment: Primary screen NINDS Rhodamine qHTS for Zika virus inhibitors (AID 1347160); further: nearly all actives have a fitted effect of over 55% in size
# Summary of the method: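 Purified NS2B-NS3 protease with the NS2B hydrophilic domain joined by a flexible linker (25 nM) in 10 mM Tris-HCl pH 8.0, 0.01% Tween 20, preincubated 15 min at RT with compound; Rhodamine110 peptide substrate 1.5 µM; fluorescence change over 15 min; 4-parameter Hill fit.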
smiles,measurement,setting,value
Oc1ccccc1C=NCc1ccccc1,Potency,[1],inactive
CC(=O)OCC(=O)[C@H]1CC[C@H]2[C@@H]3CCC4=CC(=O)CC[C@]4(C)[C@H]3CC[C@]12C,Potency,[1],inactive
CC(=O)OCC1=C(C(=O)O)N2C(=O)[C@@H](NC(=O)CSc3ccncc3)[C@H]2SC1,Potency,[1],inactive
CCCCN1C[C@H](O)[C@@H](O)[C@H](O)[C@H]1CO,Potency,[1],inactive
OC(C#CCN1CCCC1)(c1ccccc1)c1ccccc1,Potency,[1],inactive
CC(C)[N+](C)(C)CC(O)COc1cccc2ccccc12 (configuration not stated),Potency,[1],inactive
CC(=O)Nc1ccc(CC(=O)O)cc1,Potency,[1],inactive
C#C[C@]1(O)CC[C@H]2[C@@H]3CCC4=Cc5oncc5C[C@]4(C)[C@H]3CC[C@@]21C,Potency,[1],inactive
NCCNc1cccc2ccccc12,Potency,[1],14.4 µM (active)
CCCCCCCC/C=C\CCCCCCCCN,Potency,[1],inactive
COc1ccc(/C=N/NC(=O)c2ccncc2)cc1OC,Potency,[1],inactive
O=C1OC2(c3ccccc31)c1cc(Br)c(O)c(Br)c1Oc1c2cc(Br)c(O)c1Br,Potency,[1],inactive
N#CCC(=O)NN,Potency,[1],inactive
CC(=O)O[C@]1(C(C)=O)CC[C@H]2[C@@H]3C=C(Cl)C4=CC(=O)CC[C@]4(C)[C@H]3CC[C@@]21C,Potency,[1],inactive
FC(F)(F)C(F)(F)C(F)(F)C(F)(F)C(F)(F)C(F)(F)C(F)(F)C(F)(F)Br,Potency,[1],inactive
CC(C)(C)NCC(O)COc1cccc2c1C[C@H](O)[C@H](O)C2 (some centres not stated),Potency,[1],inactive
CN1CCN(c2cc3c(cc2F)c(=O)c(C(=O)O)cn3-c2ccc(F)cc2)CC1,Potency,[1],inactive
CC(C)Nc1cccnc1N1CCN(C(=O)c2cc3cc(NS(C)(=O)=O)ccc3[nH]2)CC1,Potency,[1],inactive
CCCCCCCCCCCCCCCC(=O)O,Potency,[1],inactive
c1ccc(CC2=NCCN2)cc1,Potency,[1],inactive
CCCCNC(=O)NS(=O)(=O)c1ccc(N)cc1,Potency,[1],inactive
NS(=O)(=O)Cc1noc2ccccc12,Potency,[1],inactive
CNCCc1ccccn1,Potency,[1],inactive
CNCCCCOc1ccccc1Cc1ccccc1,Potency,[1],inactive
COc1ccccc1N1CCN(CCCCNC(=O)c2ccc(-c3ccc(C(C)=O)cc3)cc2)CC1,Potency,[1],inactive
O=C(O)Cc1csc(-c2ccc(Cl)cc2)n1,Potency,[1],inactive
O=C(O)c1ccc(S(=O)(=O)N(Cl)Cl)cc1,Potency,[1],inactive
CCCCCCCCCCCCSCCOCCO,Potency,[1],inactive
Cc1ccc(S(=O)(=O)NC(=O)NC2CCCC2)cc1,Potency,[1],inactive
C[N+]1(CC2COC(c3ccccc3)(C3CCCCC3)O2)CCCCC1 (configuration not stated),Potency,[1],inactive
CC1(C)OC[C@@H]2O[C@@]3(C(=O)O)OC(C)(C)O[C@H]3[C@@H]2O1,Potency,[1],inactive
CN1CCN(CCC(=O)N2c3ccccc3Sc3ccc(C(F)(F)F)cc32)CC1,Potency,[1],inactive
COc1cc(C(=O)NCc2ccc(OCCN(C)C)cc2)cc(OC)c1OC,Potency,[1],inactive
COc1cc(N)c(Cl)cc1C(=O)NC1CCN(Cc2ccccc2)CC1,Potency,[1],inactive
CN(C)CCOC(=O)C(c1ccccc1)C1(O)CCCC1 (configuration not stated),Potency,[1],inactive
O=c1[nH]c(=O)n([C@H]2C[C@H](O)[C@@H](CO)O2)cc1F,Potency,[1],inactive
CCN(CC)CCOc1ccccc1C(=O)CCc1ccccc1,Potency,[1],inactive
Cc1cc(CC(=O)O)c(C)n1-c1ccc(Cl)cc1,Potency,[1],inactive
Nc1ccc(S(=O)(=O)Nc2cnc3ccccc3n2)cc1,Potency,[1],inactive
C[C@@H](O)[C@H]1C(=O)N2C(C(=O)O)=C([C@H]3CCCO3)S[C@H]12,Potency,[1],inactive
C[C@H]1[C@H]2CC[C@H]3[C@@H]4CC=C5C[C@@H](N(C)C)CC[C@]5(C)[C@H]4CC[C@]23CN1C,Potency,[1],inactive
CC(C)Cc1ccc(CC(=O)O)cc1,Potency,[1],inactive
CC(=O)NO,Potency,[1],inactive
CCc1ccc(C(=O)C(C)CN2CCCCC2)cc1 (configuration not stated),Potency,[1],inactive
Cc1ncc(CO)c(C=O)c1O,Potency,[1],14.4 µM (active)
CCC1Nc2cc(Cl)c(S(N)(=O)=O)cc2S(=O)(=O)N1 (configuration not stated),Potency,[1],inactive
COc1cc(C(=S)N2CCOCC2)ccc1O,Potency,[1],inactive
C=C[C@H]1CN2CC[C@H]1C[C@@H]2[C@@H](O)c1ccnc2ccc(OC)cc12,Potency,[1],inactive
COc1cc(C)nc(-n2nc(C)cc2OC)n1,Potency,[1],inactive
C=CCN1CCc2nc(N)sc2CC1,Potency,[1],inactive
CC(=O)O[C@]1(C(C)=O)CC[C@H]2[C@@H]3C=C(C)C4=CC(=O)CC[C@]4(C)[C@H]3CC[C@@]21C,Potency,[1],inactive
CC[N+](C)(CC)CCOC(=O)C(O)(c1ccccc1)C1CCCCC1 (configuration not stated),Potency,[1],inactive
CC(=O)N[C@@H](CCC(=O)O)C(=O)O,Potency,[1],inactive
Clc1cccc(C(c2ccc3nc[nH]c3c2)n2ccnc2)c1 (configuration not stated),Potency,[1],inactive
CN(C)CCC[C@@]1(c2ccc(F)cc2)OCc2cc(C#N)ccc21,Potency,[1],inactive
O=S(=O)(O)c1ccc(O)cc1,Potency,[1],inactive
CCOCCn1c(N2CCCN(C)CC2)nc2ccccc21,Potency,[1],inactive
CC(C)Cn1cnc2c1c(=O)n(C)c(=O)n2C,Potency,[1],inactive
Cc1cc(NS(=O)(=O)c2ccc(N)cc2)nc(C)n1,Potency,[1],inactive
CCCN(CCC)S(=O)(=O)c1ccc(C(=O)O)cc1,Potency,[1],inactive
O=C(Nc1ccccc1)OCC(CN1CCCCC1)OC(=O)Nc1ccccc1 (configuration not stated),Potency,[1],inactive
CCc1cc(Cl)c(OC)c(C(=O)NC[C@@H]2CCCN2CC)c1O,Potency,[1],inactive
Cc1c(-c2ccccc2)oc2c(C(=O)OCCN3CCCCC3)cccc2c1=O,Potency,[1],inactive
O=C(Nc1ccc([N+](=O)[O-])cc1)Nc1ccc([N+](=O)[O-])cc1,Potency,[1],inactive
O=C(Nc1ncc([N+](=O)[O-])s1)c1cccs1,Potency,[1],inactive
Oc1c(Cl)cc(Cl)c(Cl)c1Cc1c(O)c(Cl)cc(Cl)c1Cl,Potency,[2],15.8 µM (active)
same,Potency,[3],35.5 µM (active)
same,Potency,[4],14.1 µM (active)
C=C[C@H]1CN2CC[C@H]1C[C@H]2[C@H](O)c1ccnc2ccc(OC)cc12,Potency,[2],inactive
same,outcome,[5],inactive
CC[C@]12CCCN3CCc4c(n(c5ccccc45)C(=O)C1)[C@@H]32,outcome,[5],inactive
same,outcome,[6],inactive
